Data from PubChem BioAssay AID1619 (SRMLSC, 2009).
The campaign covered roughly 220,000 compounds. About 830 (0.38%) were called active.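 How the source made its calls: active means compound inhibiting the enzyme by more than half at any dose during confirmatory dose-response retesting; inconclusive means strong single-dose inhibitors picked by rank but not retested; inactive means the rest.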 Not all results are given here. Entries with a potency or affinity are not part of this list.

Target: Leucine aminopeptidase (Plasmodium falciparum (isolate 3D7)) (UniProt Q8IL11)
Sequence (Q8IL11 whole entry, looked up): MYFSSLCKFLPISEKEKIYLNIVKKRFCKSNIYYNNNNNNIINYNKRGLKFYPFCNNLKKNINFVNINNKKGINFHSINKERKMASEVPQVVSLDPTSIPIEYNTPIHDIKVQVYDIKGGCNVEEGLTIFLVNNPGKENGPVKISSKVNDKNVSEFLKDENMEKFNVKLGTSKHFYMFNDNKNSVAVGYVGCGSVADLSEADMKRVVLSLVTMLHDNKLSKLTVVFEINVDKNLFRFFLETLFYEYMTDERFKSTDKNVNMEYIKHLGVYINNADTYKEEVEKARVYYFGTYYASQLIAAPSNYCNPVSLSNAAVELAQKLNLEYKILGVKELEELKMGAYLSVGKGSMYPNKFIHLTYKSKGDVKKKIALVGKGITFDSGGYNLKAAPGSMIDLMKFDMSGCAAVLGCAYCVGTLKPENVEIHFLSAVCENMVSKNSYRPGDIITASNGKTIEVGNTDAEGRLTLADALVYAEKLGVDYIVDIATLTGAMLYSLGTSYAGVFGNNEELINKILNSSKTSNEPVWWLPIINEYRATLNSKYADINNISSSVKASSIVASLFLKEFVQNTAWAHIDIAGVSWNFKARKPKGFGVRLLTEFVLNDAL
Test: P. falciparum M17LAP inhibitors, primary screen, biochemical, fluorogenic H-Leu-NHMec substrate, 1536-well (AID 1619);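 further: plate controls were full reaction with DMSO carrier for no effect and no enzyme background for full effect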
Settings: recombinant M17LAP, H-Leu-NHMec fluorogenic kinetic assay; at 30 µM; active compounds read high

inhibition, inactive:
CN1CCC(Oc2ccccc2Sc2ccccc2)CC1 2.7%
Cc1ccc(S(=O)(=O)Nc2ccccc2C(=O)Nc2ccc(S(=O)(=O)Nc3nccc(C)n3)cc2)cc1 -17.2%
CC(=O)Nc1ccc(NC(=O)CSc2nnc(C)c(=O)[nH]2)cc1 5.47%
Cc1cccc(C)c1NC(=O)CSc1nnc(C)c(=O)[nH]1 15.2%
Cc1nnc(SCC(=O)Nc2ccccc2)[nH]c1=O 41.7%
Cc1nnc(SCC(=O)Nc2ccc3c(c2)OCO3)[nH]c1=O 6.76%
O=c1c2ccccc2nnn1Cc1ccc2ccccc2c1 -5.34%
COc1ccc(-n2c(SC(CN3CCCCC3)CN3CCCC3=O)nc3ccccc3c2=O)cc1 (centres undefined) 0.58%
CCOC(=O)C1=C(O)/C(=C/c2ccc(OCC(=O)O)c(OC)c2)SC1=Nc1ccc(OC)cc1 41.7%
CCOc1cc(C=C2C(=O)c3ccccc3C2=O)ccc1OCC(=O)Nc1ccc(C)cc1 6.24%
CCOC(=O)C1=C(O)/C(=C/c2ccc(OCC(=O)O)c(OCC)c2)SC1=Nc1ccccc1 43.5%
CCOC(=O)C1=C(O)/C(=C/c2ccc(OCC(=O)O)c(OC)c2)SC1=Nc1ccc(OCC)cc1 38.5%
Cc1ccc(C(=O)Nc2nc3ccc(S(C)(=O)=O)cc3s2)o1 48.6%
CCOc1cc(S(=O)(=O)NC2CCCCCC2)ccc1F 4.34%
CCc1ccc(Nc2nnc(SCC(=O)N(C)C3CCS(=O)(=O)C3)s2)cc1 (centres undefined) 6.41%
Cc1nc(CSc2nnc(Nc3cccc(C)c3C)s2)cs1 22.7%
O=C1CCCCC1Sc1nnc(Nc2ccccc2)s1 (centres undefined) 16.7%
Cc1cccc(Nc2nnc(SCC(=O)N(C)C3CCS(=O)(=O)C3)s2)c1C (centres undefined) 35%
Cc1cccc(Nc2nnc(SCC3CCCCO3)s2)c1C (centres undefined) 13.4%
Cc1ccc(Nc2nnc(SCC(=O)c3ccc(Br)s3)s2)c(C)c1 27.2%
Cc1ccc(Nc2nnc(SCC(=O)NC3CCS(=O)(=O)C3)s2)c(C)c1 (centres undefined) 9.77%
Cc1cccc(Nc2nc3ccccc3s2)c1C 0.94%
CCSc1ccc2cc(OC)ccc2[n+]1CC 2.2%
Cc1ccc(NC(=O)CNCc2ccccc2)cc1Br 1.6%
CCC(C)(C)n1nnnc1CN1CCN(C(c2ccccc2)c2ccccc2)CC1 7.37%
O=C1CSC2(CCCCC2)N1CCO 15.1%
O=S1(=O)CCC(NC(=S)NC2CCS(=O)(=O)C2)C1 (centres undefined) 1.24%
CCOCCCNC(=S)N1C2CCC1CC(NC(=O)NC13CC4CC(CC(C4)C1)C3)C2 (centres undefined) 2.02%
C=CC(=O)N=c1sc2ccccc2n1-c1ccccc1 -2.28%
c1ccc(-c2ccccc2OCCCN2CCCCCC2)cc1 -1.36%
Cc1cccc(NS(=O)(=O)c2cnc[nH]2)c1 -0.29%
CCCCN=C(C)C1=C(O)CSC1=O 12.4%
Cc1ccc(Nc2nnc(SCC3CCCCO3)s2)cc1 (centres undefined) 13.8%
CC(C)c1ccc(Nc2nnc(SC3CCOC3=O)s2)cc1 (centres undefined) 32.8%
Cc1cc(C)n(-c2ccc(C(=O)Nc3nnc(C4CC4)s3)cc2)n1 4.37%
COc1ccc(OC)c(NC(=O)c2ccc(CSc3nnc(C)s3)cc2)c1 -1.27%
N/C(=N\OC(=O)COc1ccc(Br)cc1Cl)c1ccccn1 -6.93%
O=C1C(C2=NC(c3ccccn3)C3C(=O)N(c4ccc(OC(F)(F)F)cc4)C(=O)C23)=C(O)c2ccccc21 (centres undefined) -6.84%
O=C1C(C2=NC(c3ccccn3)C3C(=O)N(c4ccccc4)C(=O)C23)=C(O)c2ccccc21 (centres undefined) -11%
O=C(C1=NN(c2ccccc2)C2C(=O)N(c3ccc(Cl)cc3)C(=O)C12)c1ccccc1 (centres undefined) 4.99%
O=C1C(C2=NC(c3ccccn3)C3C(=O)N(c4ccc(Cl)cc4Cl)C(=O)C23)=C(O)c2ccccc21 (centres undefined) 3.81%
O=C(NNC(=O)c1cccc2ccccc12)c1ccc(-c2ccccc2)cc1 -1.51%
CCCCOC(=O)c1ccc(NC(=O)C(=O)NCCN(C)C)cc1 4.81%
Cn1cnc([N+](=O)[O-])c1Oc1cccc(O)c1 -5.34%
Cc1cc(NS(=O)(=O)c2ccc(NC(=O)Nc3ccccc3)cc2)no1 53.6%
Cc1noc(NS(=O)(=O)c2ccc(NC(=O)CSc3ncccn3)cc2)c1C -8.95%
O=C(CSc1nc2ccccc2s1)Nn1cnnc1 6.17%
Cc1cc(C)nc(SCC(=O)Nc2ccc(S(=O)(=O)Nc3ncccn3)cc2)n1 0.08%
Cc1cc(C)nc(NC(=O)CSc2nc3ccccc3s2)n1 -0.55%
Cc1noc(NS(=O)(=O)c2ccc(NC(=O)CSc3nc4ccccc4[nH]3)cc2)c1C -54.8%
O=C(CSc1ccccc1)Nc1ccc(S(=O)(=O)Nc2ncccn2)cc1 4.72%
Cc1cc(NS(=O)(=O)c2ccc(NC(=O)Nc3cccc(Cl)c3)cc2)no1 41%
Cc1nn(-c2ccccc2)c(Cl)c1/C=C(\C#N)C(=O)NC(C)C 0.39%
COCc1cc(C)nc(N/N=C/c2ccc(Cl)c(Cl)c2)c1C#N -7.61%
O=[N+]([O-])c1ccc(Nc2c3ccccc3nc3ccccc23)cc1 -29.4%
Cc1ccc(NC(=O)CN2C(=O)N/C(=C\c3cccnc3)C2=O)cc1 2.33%
Cc1ccc(Cn2c(SCc3cccnc3)nc3c2c(=O)n(C)c(=O)n3C)cc1 5.09%
CC(=O)Nc1ccc(NC(=O)CN(c2cccc(C)c2)S(C)(=O)=O)cc1 1.19%
CCc1cccc(NC(=O)CCc2nc(-c3cccs3)no2)c1 17.6%
CCNC(=S)Nc1ccc(Cl)c([N+](=O)[O-])c1 -6.59%
NC(=O)CC(NC(=O)Cc1ccc(Br)cc1)c1ccc(NCc2ccc(F)c(F)c2)c([N+](=O)[O-])c1 (centres undefined) -2.21%
Cc1cc(C)nc(SCC(=O)Nc2ccc(S(=O)(=O)Nc3onc(C)c3C)cc2)n1 -13.9%
Cc1cc(C(=O)Nc2ccc(S(=O)(=O)Nc3onc(C)c3C)cc2)c(C)o1 -21.9%
Cc1noc(NS(=O)(=O)c2ccc(N/C=C/C(=O)c3ccc4c(c3)OCO4)cc2)c1C 36.4%
Cc1noc(NS(=O)(=O)c2ccc(N/C=C/C(=O)c3ccc(F)cc3)cc2)c1C 20.6%
Cc1noc(NS(=O)(=O)c2ccc(NC(=O)CSc3n[nH]c(-c4ccccc4)n3)cc2)c1C -60.9%
Cc1cc(C)c(C(=O)Nc2ccc(S(=O)(=O)Nc3onc(C)c3C)cc2)c(C)c1 -10.6%
CCSc1cnn(-c2ccccc2)c(=O)c1SCC 9.04%
Cc1ccc(C(=O)O)cc1NC(=O)C1CCCN1S(=O)(=O)c1cccc2nsnc12 (centres undefined) -2.3%
CC(=O)Nc1ccccc1OCC(=O)NC(C)c1ccc(F)cc1 (centres undefined) 7.52%
CCOC(=O)c1oc2ccccc2c1NC(=O)c1ccc(S(=O)(=O)N2CCCC2)cc1 -6.8%
S=c1[nH]nc(-c2cc(-c3ccccc3)n[nH]2)n1/N=C/c1ccc(Cl)cc1 1.35%
O=C(Nc1ccc(Cl)cc1)c1csc(-c2ccccc2)n1 -10.4%
CC(C)OC(=O)/C(C#N)=C/c1cn(C)c2ccccc12 -3.85%
CC(=O)N1CCC2(CC1)C(C#N)=C(N)Oc1n[nH]c(C)c12 8.86%
Cc1ccc(SCc2[nH]nc3c2C2(C(=O)Nc4ccc(F)cc42)C(C#N)=C(N)O3)cc1 (centres undefined) 10.5%
CC(=O)N1CCC2(CC1)C(C#N)=C(N)Oc1n[nH]c(C(F)(F)F)c12 -15.9%
COCc1[nH]nc2c1C1(CCSCC1)C(C#N)=C(N)O2 11.4%
CCCC(=O)Nc1ccc(C(=O)NN2C(=O)c3ccccc3C2=O)cc1 -2.16%
O=C(c1ccccn1)N(Cc1ccco1)C1(C(=O)NC2CCCCC2)CCCCC1 1.03%
CC1CCCCN1CC(=O)Nc1cc(S(=O)(=O)N2CCOCC2)ccc1N1CCCC1 (centres undefined) 4.92%
Cc1ccc(NC(=O)N2CCCCC2)cc1NC(=O)N1CCCCC1 -2.13%
C/C(CC1CC(COCC(C)C)OC1=O)=N\Nc1nc(-c2ccccc2)cs1 (centres undefined) 10.7%
CC1CC(CC(=O)NNc2nc(-c3ccccc3)cs2)C(=O)O1 (centres undefined) 12.5%
CC1CC(CC(=O)Nc2nc(-c3ccccc3)cs2)C(=O)O1 (centres undefined) 2.05%
CC1(C)CC(CC(=O)NNc2nc(-c3ccccc3)cs2)C(=O)O1 (centres undefined) 12.7%
O=C(CN(Cc1ccco1)S(=O)(=O)c1ccccc1)N/N=C/c1ccccc1C(=O)O 38.3%
CCOc1cc(C(=O)OCC(=O)Nc2cc(C)on2)ccc1OCC(C)C -3.97%
Cc1ccccc1NC(=O)Cn1nnc(-c2ccc(N3CCOCC3)cc2)n1 2.77%
COc1ccccc1N(CC(=O)Nc1cc(C)on1)S(=O)(=O)c1ccc(Cl)cc1 -0.47%
NC(=O)[C@@H]1CCCN1Cc1nc(-c2cccs2)no1 -3.71%
CCOC(=O)/C(C#N)=C/C=C1\C=Cc2ccccc2N1CC 1.1%
CCCCCCN1C=CC(=C/C=C(\C#N)C(=O)OCC)C=C1 -2.08%
CCOC(=O)/C(C#N)=C\c1ccc(CC)s1 14.8%
CCCN1C=CC(=CC=C(C#N)C#N)C=C1 40.8%
CCOC(=O)/C(C#N)=C\N(C)C 5.6%
CCOC(=O)/C(C#N)=C/N=c1ccc(C)cn1C 12.6%
CCOC(=O)/C(C#N)=C/C=C1/C=CC=CN1C 20%
C=CCN1C=C/C(=C\C=C(C#N)C#N)c2ccccc21 -9.06%
